The source of these data is PubChem BioAssay.

Activity calls are given as the source filed them.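 How the source made its calls, unless noted: active means inhibition at or above 50% at 10 µM; inactive means inhibition below 50%.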

Assay [1] can be described thus: inhibitors of TNFa-induced NFkB p65 translocation, primary screen, imaging, HUVEC, MLSMR starter and 10KST1 sets (AID 438;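 active means inhibition above 20% together with a positive visual image hit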;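 further: compound added about 3h40 before a 20 min TNFalpha stimulation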;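 on inhibition: signal is the nuclear over cytoplasmic p65 intensity ratio per well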). Conditions: HUVEC TNFa-induced p65 nuclear translocation; cell count: measured here: nuclei count (cytotoxicity indicator), at 2.08 µM; inhibition: at 2 µM, stronger effect = higher value, 0% TNFa-plus-vehicle, 100% no-TNFa wells.
Assay [2] can be described thus: reduction of polyQ htt aggregates in cells – imaging, exon1htt(103Q)mCFP cells, high-content imaging, primary screen (AID 483;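 active means visual image review flags a hit and inhibition of aggregation exceeds 20%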;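 further: compound exposure lasted 3 days before fixation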;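 on nuclei count: percent of the per-plate median nuclei count of sample wells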). Conditions: exon1htt(103Q)mCFP cell line, aggregate imaging, at 2 µM; inhibition of aggregation: stronger effect = higher value; nuclei count: measured here: cell count, toxicity.
Assay [3] is described as follows: endothelial E-selectin expression blockers – imaging, HUVEC, immunofluorescence, MLSMR starter and 10KST1 sets, primary screen (AID 487;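 active means visually confirmed hit in the image check and inhibition above 20%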;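 on inhibition: signal is fraction of cell area covered by stained E-selectin grains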;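 on nuclei count: 100% = median nuclei count of all wells on the same plate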). Conditions: HUVEC TNFalpha-induced E-selectin immunofluorescence imaging, at 2 µM; inhibition: stronger effect = higher value; nuclei count: measured here: cell number, toxicity.
The target in assay [4] is Voltage-gated potassium channel subunit beta-2 (Rattus norvegicus) (UniProt P62483). The experiment in a line: inhibitors of rat Kvbeta2 reductase activity – biochemical, NADPH fluorescence, primary screen (AID 622;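 active means fluorescence slope higher than the sample average by over 3 SD, cut at about -0.22 in these data, passing the limit was not always enough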;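 further: slope of raw intensity against log time taken from 70 to 1610 s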). Conditions: recombinant KvBeta, 4-cyanobenzaldehyde reduction, at 10 µM, stronger effect = higher value.
Assay [5] has the same target. Briefly: enhancers of rat Kvbeta2 NADPH turnover – biochemical, NADPH fluorescence, primary screen (AID 623;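 active means NADPH fluorescence slope more negative than the mean of all samples by about 3 SD, 99.7% confidence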;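 further: fluorescence intensity change per second fitted from 20 to 320 s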). Conditions: Recombinant KvBeta, NADPH fluorescence decrease slope, 10 min; at 10 µM; stronger effect = lower value.
In assay [6] the target is Alpha-2C adrenergic receptor (Homo sapiens) (UniProt P18825). Briefly: compounds altering alpha2C-coupled GIRK flux – cell-based, HEK293 alpha2C/GIRK1/2, thallium flux, primary screen (AID 624;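 active means fluorescence slope after compound addition differing from the mean of all screened samples at 99.7% confidence, in either direction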;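 further: slope of fluorescence ratio to pre-addition baseline per second over 15 to 24 s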). Conditions: thallium flux BTC fluorescence, at 10 µM, actives lie on both sides.
The nature of assay [7]: blockers of RIG-like receptor reporter activation – cell-based, Sendai virus stimulus, luciferase, 10K MLSCN set, TLR/RLR signaling modifier project, primary screen (AID 602276).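 Further: firefly luciferase from ISG56 promoter only with Renilla not read in this screen; 0% = Sendai virus plus DMSO and 100% = medium plus DMSO without virus.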 The conditions noted are these: HEK293 RL24 IRF3 luciferase reporter, at 10 µM, stronger effect = higher value.
The nature of assay [8]: TLR3 IRF3 reporter activation blockers – cell-based, poly I:C stimulus, luciferase, 10K MLSCN set, primary screen (AID 602277;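 active means inhibition of the reporter signal at or above 50%; inactive means inhibition below 50%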). The conditions noted are these: HEK293-TLR3 RL24 IRF3 luciferase reporter, at 10 µM, stronger effect = higher value.

Broadly, the inhibition is the relative decrease from the control value, in per cent.

Chain of Voltage-gated potassium channel subunit beta-2 (Rattus norvegicus) (P62483 whole entry, looked up): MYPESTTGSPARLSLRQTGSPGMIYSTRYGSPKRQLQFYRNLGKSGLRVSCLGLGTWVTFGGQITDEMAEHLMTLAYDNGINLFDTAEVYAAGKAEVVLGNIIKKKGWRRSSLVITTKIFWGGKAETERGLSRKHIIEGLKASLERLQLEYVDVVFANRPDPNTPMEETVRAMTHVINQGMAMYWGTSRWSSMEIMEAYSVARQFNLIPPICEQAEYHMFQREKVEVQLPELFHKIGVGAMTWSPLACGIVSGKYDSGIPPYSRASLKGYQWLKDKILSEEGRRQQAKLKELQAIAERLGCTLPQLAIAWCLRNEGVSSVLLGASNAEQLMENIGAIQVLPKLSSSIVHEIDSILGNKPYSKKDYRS
Chain of Alpha-2C adrenergic receptor (Homo sapiens) (P18825 whole entry, looked up): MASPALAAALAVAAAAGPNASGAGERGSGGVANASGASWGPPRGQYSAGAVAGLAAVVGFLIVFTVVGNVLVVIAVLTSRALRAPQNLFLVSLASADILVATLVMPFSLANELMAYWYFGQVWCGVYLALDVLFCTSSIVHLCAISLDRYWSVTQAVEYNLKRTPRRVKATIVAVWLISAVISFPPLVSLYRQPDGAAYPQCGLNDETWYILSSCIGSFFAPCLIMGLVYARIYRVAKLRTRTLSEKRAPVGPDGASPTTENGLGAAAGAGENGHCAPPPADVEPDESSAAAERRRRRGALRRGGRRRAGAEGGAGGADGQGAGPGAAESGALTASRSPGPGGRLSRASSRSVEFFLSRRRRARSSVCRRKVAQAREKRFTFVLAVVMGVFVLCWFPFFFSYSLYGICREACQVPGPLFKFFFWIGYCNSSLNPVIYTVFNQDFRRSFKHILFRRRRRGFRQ

On to `COc1ccccc1C(=O)N1CCN=C1SCc1cccnc1`, for which the cell count in assay [1] is 266. In addition, the inhibition in assay [1] was -0.3% (inactive); in assay [3] it was 0.7% (inactive); in assay [7], -7.45% (inactive); in assay [8] it was 6.88% (inactive). In assay [2], the inhibition of aggregation was -22.1% (inactive). Further, the results for the nuclei count in assay [2] and in assay [3] were 103% and 97.2%, respectively. In addition, in assay [4], the fluorescence slope was -0.595 (inactive). For the same compound, in assay [5], the NADPH fluorescence slope is -3.9e-05 (inactive). Also, the slope in assay [6] was 0.00599 (inactive).
Take `COc1ccc(C2C(C(=O)NCCN3CCOCC3)c3ccccc3C(=O)N2C2CCCCC2)cc1` (centres undefined): the cell count in assay [1] was determined as 334. For the same compound, the inhibition in assay [1] was 10.1% (inactive); in assay [3] it was -93.5% (inactive); in assay [7] it was 30.2% (inactive); in assay [8], 26% (inactive). Besides, in assay [2], the inhibition of aggregation is 12.7% (inactive). Further, the nuclei count in assay [2] and in assay [3] was 111% each time. Further, the fluorescence slope in assay [4] is -0.611 (inactive). Also, the NADPH fluorescence slope in assay [5] was -2.8e-05 (inactive). The slope in assay [6] was 0.00399 (inactive).
Take `CC(=O)N(C)C1(c2nnnn2CCOC(=O)Nc2cccc3ccccc23)CCCC1`: the cell count in assay [1] amounted to 600. Moreover, the inhibition was -8.2% (inactive) in assay [1], -99.1% (inactive) in assay [3], 13% (inactive) in assay [7] and 21.8% (inactive) in assay [8]. For the same compound, the inhibition of aggregation in assay [2] is 31.6% (inactive). Further, the values for the nuclei count in assay [2] and in assay [3] were 98.9% and 105%, respectively. For the same compound, the fluorescence slope in assay [4] was -0.61 (inactive). The NADPH fluorescence slope in assay [5] is -5.7e-05 (inactive). The slope in assay [6] is 0.00458 (inactive).
Turning to `CCN(CC)C(=O)Cn1c(=O)n(Cc2ccccc2Cl)c2c1c(=O)n(C)c(=O)n2C`, the cell count in assay [1] turned out to be 678. In addition, the inhibition in assay [1] is -6.4% (inactive); in assay [3], 49% (inactive); in assay [7], 2.5% (inactive); in assay [8] it was 10.3% (inactive). Also, the inhibition of aggregation in assay [2] is 21.9% (inactive). The nuclei count in assay [2] amounted to 94.3%; in assay [3], 85.7%. Also, the fluorescence slope in assay [4] is -0.45 (inactive). Further, in assay [5], the NADPH fluorescence slope was 3.6e-05 (inactive). In addition, the slope in assay [6] was 0.00765 (inactive).
Turning to `CN1/C(=C\C(=O)C(F)F)C(C)(C)c2ccccc21`, in assay [1], the cell count was determined as 296. The inhibition in assay [1] was 3.5% (inactive); in assay [3] it was 17.2% (inactive); in assay [7], 20.8% (inactive); in assay [8] it was 17.4% (inactive). Besides, the inhibition of aggregation in assay [2] is -24% (inactive). For the same compound, the results for the nuclei count in assay [2] and in assay [3] were 104% and 116%, respectively. In addition, the fluorescence slope in assay [4] is -0.504 (inactive). Further, the NADPH fluorescence slope in assay [5] is 1.6e-05 (inactive). Also, the slope in assay [6] is 0.00399 (inactive).
Take `O=C(COC(=O)CSc1nnc(-c2ccc(Cl)cc2)o1)NCc1ccc2c(c1)OCO2`: the cell count in assay [1] worked out at 517. Also, the inhibition in assay [1] was -2.4% (inactive); in assay [3], 9.2% (inactive); in assay [7], 8.92% (inactive); in assay [8] it was 17.2% (inactive). Also, the inhibition of aggregation in assay [2] is 4.7% (inactive). Moreover, the nuclei count in assay [2] worked out at 123%; in assay [3], 107%. Moreover, the fluorescence slope in assay [4] is -0.587 (inactive). Further, the NADPH fluorescence slope in assay [5] was -3.7e-05 (inactive). In assay [6], the slope is 0.00607 (inactive).
Regarding `CN(C(=O)COc1cc(=O)n(C)c2ccccc12)c1ccc(Br)cc1`, the cell count in assay [1] stood at 389. The inhibition was 71.5% (active) in assay [1], -178% (inactive) in assay [3], 6.78% (inactive) in assay [7] and 45.9% (inactive) in assay [8]. For the same compound, the inhibition of aggregation in assay [2] was 2.9% (inactive). Also, the nuclei count in assay [2] amounted to 104%; in assay [3], 142%. Also, in assay [4], the fluorescence slope is -0.513 (inactive). For the same compound, in assay [5], the NADPH fluorescence slope was -1.3e-05 (inactive). Also, the slope in assay [6] is 0.00662 (inactive).
As for `O=C1CCCN1CCCNc1ncnc2c1[nH]c1ccc(Cl)cc12`, the cell count in assay [1] was 465. Moreover, the inhibition is 0.8% (inactive) in assay [1], -164% (inactive) in assay [3], -14.5% (inactive) in assay [7] and -66.1% (inactive) in assay [8]. For the same compound, the inhibition of aggregation in assay [2] is -18.4% (inactive). The nuclei count in assay [2] was found to be 101%; in assay [3], 119%. The fluorescence slope in assay [4] was -0.391 (inactive). Further, in assay [5], the NADPH fluorescence slope is 3.6e-05 (inactive). Moreover, the slope in assay [6] is 0.00715 (inactive).
Turning to `CCCOc1cccc(C(=O)N(Cc2ccco2)C2CCS(=O)(=O)C2)c1` (centres undefined), the cell count in assay [1] turned out to be 378. Besides, the inhibition in assay [1] was 1.7% (inactive); in assay [3] it was -94.2% (inactive); in assay [7], 2.23% (inactive); in assay [8] it was -2.97% (inactive). Also, the inhibition of aggregation in assay [2] is -7.9% (inactive). Besides, the nuclei count in assay [2] came out at 100%; in assay [3], 112%. Further, the fluorescence slope in assay [4] was -0.442 (inactive). Also, in assay [5], the NADPH fluorescence slope is -3.3e-05 (inactive). In addition, the slope in assay [6] is 0.00536 (inactive).
For `O=C(NCC1CCCO1)c1ccccc1-c1nc(-c2ccc(Cl)cc2)no1` (centres undefined), the cell count in assay [1] was determined as 821. Also, the inhibition in assay [1] is -0.7% (inactive); in assay [3] it was -141% (inactive); in assay [7] it was -17.2% (inactive); in assay [8] it was -4.71% (inactive). The inhibition of aggregation in assay [2] was 1.8% (inactive). For the same compound, the nuclei count was found to be 101% in assay [2] and 122% in assay [3]. Also, the fluorescence slope in assay [4] is -0.483 (inactive). Moreover, in assay [5], the NADPH fluorescence slope was 3.6e-05 (inactive). In addition, in assay [6], the slope was 0.0055 (inactive).
For `Nc1ncnc2oc(-c3ccco3)c(-c3ccco3)c12`, in assay [1], the cell count was found to be 413. In addition, the inhibition is -3.3% (inactive) in assay [1], -29.9% (inactive) in assay [3], -5.47% (inactive) in assay [7] and -31.5% (inactive) in assay [8]. Besides, the inhibition of aggregation in assay [2] was 15.7% (inactive). In addition, the nuclei count was 84.7% in assay [2] and 111% in assay [3]. For the same compound, the fluorescence slope in assay [4] was -0.49 (inactive). The NADPH fluorescence slope in assay [5] was -1.2e-05 (inactive). The slope in assay [6] is 0.00377 (inactive).
Consider `O=C(NCCCN1CCOCC1)c1ccc(CS(=O)(=O)c2c(Cl)cccc2Cl)o1`, for which the cell count in assay [1] was found to be 440. Moreover, the inhibition in assay [1] was 0.9% (inactive); in assay [3], -46.8% (inactive); in assay [7], -8.21% (inactive); in assay [8] it was 6.97% (inactive). Besides, the inhibition of aggregation in assay [2] is -10.5% (inactive). In addition, the nuclei count turned out to be 98.2% in assay [2] and 103% in assay [3]. Moreover, the fluorescence slope in assay [4] was -0.458 (inactive). For the same compound, in assay [5], the NADPH fluorescence slope is 2.8e-05 (inactive). In assay [6], the slope is 0.00463 (inactive).
As for `CCOC(=O)C1CCN(c2c(N(C)Cc3ccco3)c(=O)c2=O)CC1`, in assay [1], the cell count worked out at 789. Further, the inhibition was 0.9% (inactive) in assay [1], -33.1% (inactive) in assay [3], 5.07% (inactive) in assay [7] and 22.7% (inactive) in assay [8]. In addition, in assay [2], the inhibition of aggregation was 3.8% (inactive). In addition, the nuclei count amounted to 103% in assay [2] and 114% in assay [3]. For the same compound, the fluorescence slope in assay [4] was -0.576 (inactive). For the same compound, the NADPH fluorescence slope in assay [5] is -2.6e-05 (inactive). Besides, in assay [6], the slope was 0.00601 (inactive).
Turning to `CCOC(=O)c1cc(C)sc1N1C(=O)C2C3C=CC(C3)C2C1=O` (centres undefined), in assay [1], the cell count was found to be 223. Moreover, the inhibition in assay [1] was 3.3% (inactive); in assay [3], -37% (inactive); in assay [7], 16.2% (inactive); in assay [8], 15.2% (inactive). The inhibition of aggregation in assay [2] is -17.4% (inactive). Besides, the nuclei count was 97.5% in assay [2] and 138% in assay [3]. For the same compound, the fluorescence slope in assay [4] was -0.543 (inactive). Moreover, in assay [5], the NADPH fluorescence slope is -8.1e-05 (inactive). Besides, the slope in assay [6] was 0.00512 (inactive).
